# Only some compounds are listed: those with a hit (about 3.7% of all), similar ones and a draw of the others.
# GDH-TPI inh = GDH-TPI coupling enzyme inhibitors, primary screen, artefact control for M. tuberculosis FBA inhibitor project, biochemical, absorbance, full deck | GDH-TPI coupled enzyme counterscreen, NADH absorbance | hit rate 1.2% among 360,000 | inhibition, % at 4.8 µM; in the data active means inhibition above about 30%;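 further: 0% = DMSO wells and 100% = wells lacking the enzyme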
# Mtb FBA inh = Mtb FBA enzyme inhibitors, primary screen, biochemical, fluorescence, strain H37Rv. inhibition, % at 1 µM. purified M. tuberculosis FBA, fluorescence read-out. hit rate 2.3% among 360,000; in the data active means inhibition above about 27%;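 further: 0% = vehicle and 100% = reference inhibitor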
# Mtb betalactam = beta-lactam sensitization of Mtb H37Rv, H37Rv. hit rate 0.27% among 330,000. M. tuberculosis H37Rv growth with meropenem, percent inhibition. inhibition, % at 25 µM; call rule not given here;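 further: growth measured after seven days incubation then overnight dye step; 0% = bacteria only wells and 100% = bacteria with antibiotic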
# Rv3671c inh = Rv3671c serine protease inhibitors, primary screen, biochemical, fluorescence polarization, M. tuberculosis H37Rv. P9WHR9. inhibition, % at 5.96 µM. hit rate 0.048% among 320,000. AID 2606, 2010; in the data active means inhibition above about 38%;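 further: extracellular domain of Rv3671c used as enzyme; 0% = enzyme with DMSO and 100% = no enzyme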
# UGM FP inh = M. tuberculosis UGM enzyme inhibitors, primary screen, biochemical, fluorescence polarization, single point | UDP-galactopyranose mutase (Mycobacterium tuberculosis (strain ATCC 25618 / H37Rv)), … | purified UGM, fluorescence polarization probe displacement | inhibition, % at 10 µM | hit rate 0.06% among 320,000; in the data active means inhibition above about 10%, passing the limit was not always enough; inconclusive means no clear call, values can overlap the other calls
# Target sequence (P9WIQ1 whole entry, looked up): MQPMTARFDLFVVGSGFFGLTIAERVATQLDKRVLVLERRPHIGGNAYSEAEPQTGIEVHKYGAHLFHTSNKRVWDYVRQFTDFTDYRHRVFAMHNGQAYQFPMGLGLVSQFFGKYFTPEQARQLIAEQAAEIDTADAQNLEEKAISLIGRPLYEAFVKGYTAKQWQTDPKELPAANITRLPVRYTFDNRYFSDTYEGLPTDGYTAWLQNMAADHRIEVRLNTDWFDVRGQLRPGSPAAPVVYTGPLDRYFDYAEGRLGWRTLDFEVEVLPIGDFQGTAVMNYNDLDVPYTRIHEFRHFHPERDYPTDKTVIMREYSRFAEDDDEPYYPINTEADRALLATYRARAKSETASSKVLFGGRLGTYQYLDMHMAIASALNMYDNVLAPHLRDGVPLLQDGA
# FadD28 binding = inhibitors of FadD28 bisubstrate probe binding, primary screen, biochemical, fluorescence polarization, single point | hit rate 0.22% among 360,000 | inhibition, % at 12.5 µM | Mycobacterium tuberculosis FadD28 fatty-acid-AMP ligase; in the data active means inhibition above about 8.5%, passing the limit was not always enough; inconclusive means no clear call, values can overlap the other calls
# * = called active by the depositor; u = inconclusive; x = not tested or not shown; + = active, no number.
SMILES,GDH-TPI inh,Mtb FBA inh,Mtb betalactam,Rv3671c inh,UGM FP inh,FadD28 binding
CC(=C/c1ccc(C(C)C)cc1)/C=N/NC(=O)c1ccncc1,30,-4,99,-13,1,-2
Cc1cccc(-n2c(C)cc(/C=N/NC(=O)c3ccc(CN4CCOCC4)cc3)c2C)c1,45*,1,32,-4,0,-3
CCOC(=O)c1nn(C)c2[nH]c(=O)n(C)c(=O)c12,10,5,x,x,x,0
O=Cc1ccc(-c2ccc(C(=O)O)cc2)o1,42*,8,-8,-1,-2,2
CCOc1ccc(S(=O)(=O)N2CCN(C(=O)c3cc4ccccc4o3)CC2)cc1,1,2,-8,-12,-1,-3
CCc1nc2c(OCc3ccc4c(c3)OCO4)cccn2c1N(C=O)Cc1ccc(OC)cc1,8,0,x,x,x,-3
Cc1ccc(-c2cc(C(=O)N(C)CC(=O)Nc3ccccc3Br)c3ccccc3n2)o1,11,120*,-6,-8,-1,-2
CCOc1ccc(-c2cc(C(=O)Nc3ccc(F)cc3)[nH]n2)c(C)c1,18,2,x,x,x,-2
COCCn1c(=NC(=O)/C=C/c2cccs2)sc2cc(NC(C)=O)ccc21,31*,0,3,-20,0,-2
O=C(Nn1c(O)c(C=C2N=c3ccccc3=N2)sc1=S)c1ccc(Cl)cc1,11,-9,1,-15,-2,48*
Cc1cccc(N2C(=O)NC(=O)/C(=C\c3ccc(N4CCOCC4)cc3)C2=O)c1,31*,-4,-5,-5,2,0
O=C(NN=Cc1ccc2c(c1)OCO2)c1ccncc1,33*,0,x,x,x,-4
O=C1c2ccccc2NC(c2ccccc2F)N1NS(=O)(=O)c1ccccc1 (stereo not drawn),3,13,6,-9,-2,1
O=C(Nc1ccc2c(c1)OCO2)c1cc(C2CCCCN2C(=O)c2ccc3c(c2)CCO3)on1 (stereo not drawn),0,-2,x,x,x,-4
Nc1c(C(=O)NCc2ccco2)nnn1Cc1ccccc1,10,-1,0,1,-1,0
O=C(N/N=C/c1ccccn1)c1[nH]c2ccc([N+](=O)[O-])cc2c1-c1ccccc1,41*,-2,52,-32,1,-14
CN1C(=O)S/C(=C/c2cccnc2)C1=O,32*,-5,6,-8,-1,0
NC(=S)N/N=C/C=C/c1ccccc1,38*,1,98,-10,-2,0
N#Cc1c(NC2CCCCC2)nc(-c2ccco2)c2c1CCCC2,0,25,12,1,-1,1
O=C(N/N=C\C=C\c1ccc2c(c1)OCO2)C1COc2ccccc2O1 (stereo not drawn),40*,4,6,-5,-2,0
Cn1c2ccccc2c(=O)c2cc(C#Cc3ccccn3)ccc21,26,186*,2,-9,-1,-4
Cc1c(O)c(CN2CCCCC2)cc2c3c(c(=O)oc12)CCC3,22,+,-12,-5,0,-1
O=C(/C=C/c1cccs1)c1ccc(NC(=O)c2cccc(Br)c2)cc1,40*,-1,73,-1,1,1
O=C(N/N=C/c1c(O)n(CCc2ccccc2)c(=O)[nH]c1=O)c1ccccc1O,20,14,2,3,1,1
COc1cc(/C=N/NC(=O)C(=O)NCc2ccco2)cc(Br)c1O,54*,-2,10,1,2,-1
SMILES,GDH-TPI inh,Mtb FBA inh,Mtb betalactam,Rv3671c inh,UGM FP inh,FadD28 binding
C[C@H](CO)N1C[C@H](C)[C@@H](CN(C)S(=O)(=O)c2cccs2)OCc2cnnn2CCCC1=O,4,4,x,x,x,-2
CC(=O)NCCNc1nc2cc(-c3ccccc3CO)sc2c(=O)n1C,-1,0,x,x,x,-1
COc1cc(OC)c(OC)cc1/C=N/Nc1ncnc2c1[nH]c1ccccc12,19,5,-10,1,-1,-4
NC(=S)N/N=C1\CC(c2ccc3c(c2)OCCCO3)Oc2ccc(F)cc21 (stereo not drawn),45*,0,-14,-9,0,-6
CCCn1c(-c2ccc[nH]c2=O)nc2ccccc21,3,152*,-5,0,-1,-3
O=C(Nc1cccc(-c2cn3cccnc3n2)c1)c1cccs1,12,170*,14,2,1,-1
CN(C)CCCNc1nc2cc(-c3ccc(F)cc3)sc2c(=O)n1C,0,4,x,x,x,-5
COc1cccc(-c2cc(-c3cccnc3)c(C#N)c(N)n2)c1,32*,+,0,-6,-3,-1
CC(=O)NC(Cc1ccccc1)C(=O)OCC(=O)c1ccccc1 (stereo not drawn),8,-1,-3,-2,13*,-3
C(=N\n1cnnc1)/c1cn(Cc2ccccc2)c2ccccc12,31*,-2,7,-16,0,-10
CC1CC(C)CN(S(=O)(=O)c2ccc(C(=O)Nc3nnc(-c4cccs4)o3)cc2)C1 (stereo not drawn),2,1,93,-6,1,-1
COc1ccc(-c2nnc(NC(=O)c3ccco3)s2)cc1,45*,1,8,-6,0,-1
O=C(NCCCn1ccnc1)/C(=C/c1ccc(Cl)cc1)NC(=O)c1ccccc1,-5,1,0,-7,-3,x
CCC(C(=O)Nc1ccc2c(c1)OCCO2)n1nnc2ccccc2c1=O (stereo not drawn),-1,-2,2,-6,-2,-5
CN(C)CCCNC(=O)C[C@H]1C[C@H](C(=O)N2CCOCC2)[C@@]2(C)c3[nH]c4ccc(Cl)cc4c3CCN2C1=O,-20,2,x,x,x,-2
COc1ccc(-n2ncc(C(C)NS(=O)(=O)c3cc(C)sc3C)c2C)cc1 (stereo not drawn),-1,-3,x,x,x,-4
O=C(C[C@@H]1C/C=C\C[C@@H](NC(=O)OCC2c3ccccc3-c3ccccc32)C(=O)OCCNC1=O)N[C@@H](CO)Cc1ccccc1,2,5,2,-4,-1,-2
COc1cccc(-n2c(SCC(=O)N3CCOCC3)nc3c([nH]c4ccccc43)c2=O)c1,33*,0,-3,-5,-1,-4
CCN(CC)C(=O)c1c(-c2ccccc2)oc2ccc(OC)cc12,-4,0,3,-1,0,-4
Cc1ccc(C2N=C(N)Nc3nc4ccccc4n32)cc1 (stereo not drawn),-1,2,-3,5,4,-1
